Results taken from the supplement of paper PMC13380429.
Values without a mark were called inactive.

System: Vero E6 infected with SARS-CoV-2
Assay: inhibition of SARS-CoV-2 cytopathic effect; higher = more antiviral protection, active = above 15
Settings: 48 h

Row | SMILES | inhibition of SARS-CoV-2 cytopathic effect (1 nM) [%] | inhibition of SARS-CoV-2 cytopathic effect (8.33 nM) [%] | inhibition of SARS-CoV-2 cytopathic effect (100 nM) [%] | inhibition of SARS-CoV-2 cytopathic effect (833.33 nM) [%] | inhibition of SARS-CoV-2 cytopathic effect (10000 nM)
1 | O=Nc1c(O)[nH]c2c(Cl)c(Cl)ccc12 | -0.18 | -0.08 | -2.11 | -0.54 | -3.64%
2 | CNC(=N)NC(=O)Nc1c(C)cccc1C [lidamidine] | 0.93 | 2.74 | 3.39 | 3.62 | -2.49%
3 | Nc1ccc2cc3ccc(N)cc3nc2c1 [proflavine-hemisulfate] | -1.46 | -2.57 | -0.42 | 1.94 | -8.75%
4 | O=C1OC(CN2CCOCC2)CN1/N=C/c1ccc([N+](=O)[O-])o1 (stereo not given) [furaltadone] | -10.1 | -5.96 | -8.17 | -6.67 | -6.1%
5 | O=C(O)c1ccc(/C=C2\SC(=S)N(c3cccc(C(F)(F)F)c3)C2=O)cc1 | -0.08 | -0.83 | -2.17 | -1.38 | -0.46%
6 | CNc1ncnc2c1ncn2[C@@H]1O[C@H](CO)[C@@H](O)[C@H]1O [N6-methyladenosine] | 1.25 | 1.97 | -1.29 | 0.63 | 2.03%
7 | COc1cc2c(cc1OC(C)C)[C@H](c1ccc(Cl)cc1)N(c1ccc(N(C)C[C@H]3CC[C@H](N4CCN(C)C(=O)C4)CC3)cc1)C(=O)C2 | -0.21 | 1.25 | 2.45 | 2.4 | 2.39%
8 | CC1(C)Cc2c(-c3ccccc3)c(-c3ccc(Cl)cc3)c(CC(=O)O)n2C1 [licofelone] | -2.87 | 2.92 | 4.49 | 3.45 | 2.49%
9 | CC1(N2CCC(n3c([C@@H]4CCCNC4)nc4ccccc43)CC2)CCCCCCC1 | 0.07 | 0.4 | -0.65 | -3.36 | 83.5% (active)
10 | COc1ccc(C2C(=O)c3ccccc3C2=O)cc1 [anisindione] | 0.46 | 1.92 | 2.19 | -3.04 | -1.46%
11 | CCOc1ccccc1C(=O)O [2-ethoxybenzoic-acid] | 2.67 | 3.72 | 4.26 | 0.66 | -0.66%
12 | CN(C(=O)c1ccc(F)cc1C(F)(F)F)C1CCN(c2nnc(-c3ccnn3C)c3ccccc23)CC1 [taladegib] | 0.16 | -6.09 | -5.17 | -5.9 | -5.54%
13 | CCc1cccc(CC)c1NC(=O)CN(CC(=O)O)CC(=O)O [etifenin] | -0.66 | 1.39 | 0.25 | 0.46 | 3.26%
14 | COc1cc2c(Oc3ccc(NC(=O)C4(C(=O)Nc5ccc(F)cc5)CC4)cc3F)ccnc2cc1OCCCN1CCOCC1 [foretinib] | -0.07 | -1.17 | 2.06 | -5.86 | -22.4%
15 | O=C(CN1CCN(C(=O)c2ccco2)CC1)Nc1cc(C(F)(F)F)ccc1Cl | 0.23 | -4.63 | -0.17 | 1.03 | 5.23%
16 | Cc1cc(I)ccc1Nc1c(C(=O)NOCC2CC2)cc(F)c(F)c1F | 0.41 | 5.24 | 7.71 | -0.67 | -4.88%
17 | Clc1ccc(N2CCN(Cc3c[nH]c4ncccc34)CC2)cc1 | -0.1 | -0.31 | -2.94 | 1.1 | -3.38%
18 | C/C=C1/[C@H](O[C@@H]2O[C@H](CO)[C@@H](O)[C@H](O)[C@H]2O)OC=C(C(=O)OC)[C@H]1CC(=O)OCCc1ccc(O)c(O)c1 [oleuropein] | 0.9 | -0.2 | -0.09 | 0.43 | 0.52%
19 | Cc1cc(-c2cc(OC(=O)c3ccccc3)ccc2Cl)cc2nnc(Nc3ccc(OCCN4CCCC4)cc3)nc12 | -2.62 | 2.55 | 2.44 | 1.14 | 2.17%
20 | C=C[C@H]1CN2CC[C@H]1CC2C(OC(=O)OCC)c1ccnc2ccc(OC)cc12 (stereo in doubt) [quinine-ethyl-carbonate] | 0.47 | 2.1 | 0.07 | 6.66 | 5.77%

Row | SMILES | inhibition of SARS-CoV-2 cytopathic effect (1 nM) [%] | inhibition of SARS-CoV-2 cytopathic effect (8.33 nM) [%] | inhibition of SARS-CoV-2 cytopathic effect (100 nM) [%] | inhibition of SARS-CoV-2 cytopathic effect (833.33 nM) [%] | inhibition of SARS-CoV-2 cytopathic effect (10000 nM)
21 | O=C1NC(=O)[C@@H](c2cn3c4c(cccc24)CCC3)[C@@H]1c1c[nH]c2ccccc12 [tivantinib] | -0.36 | -0.11 | -2.57 | -1.94 | 2.92%
22 | CCCCCCCC(=O)N[C@H](CN1CCCC1)[C@H](O)c1ccc2c(c1)OCCO2 [eliglustat] | 3.28 | 2.4 | -0.12 | 4.02 | 0.05%
23 | CC(C)Oc1ccc2c(=O)c3cc(C(=O)O)ccc3oc2c1 | -2.35 | -1.43 | -1.13 | -1.68 | -1%
24 | CCN1CCN(c2ccc(Nc3cc(N(C)C(=O)Nc4c(Cl)c(OC)cc(OC)c4Cl)ncn3)cc2)CC1 | -2.08 | -5.16 | 0.14 | -2.75 | 23.9% (active)
25 | CC1(C)C[C@@H]1C(=O)N/C(=C\CCCCSC[C@H](N)C(=O)O)C(=O)O [Cilastatin Sodium] | 1.3 | 3.44 | -0.05 | -0.19 | -0.52%
26 | C[C@@H]1O[C@@H](O[C@H]2[C@H](Oc3cc(O)c4c(c3)O[C@H](c3ccc(O)cc3)CC4=O)O[C@H](CO)[C@@H](O)[C@@H]2O)[C@H](O)[C@H](O)[C@H]1O [Naringin (Naringoside)] | -3.68 | -1.36 | -3.02 | -1.1 | 1.71%
27 | COc1ccc2nc3c(c(N)c2c1)CCCC3 [7-methoxytacrine] | 0.9 | 2.7 | 0.06 | 4.86 | 4.52%
28 | NS(=O)(=O)c1ccc2c(c1)C1C=CCC1C(c1ccc(Br)cc1)N2 (stereo not given) | -1.04 | 1.37 | -1.73 | -1.33 | -0.61%
29 | C[C@]12N[C@H](Cc3ccccc31)c1ccccc12 [dizocilpine-(-)] | 1.97 | 1.82 | 1.33 | 1.1 | -0.44%
30 | CCCCCCCCCCCCCCCC(=O)OC[C@H](COP(=O)([O-])OCC[N+](C)(C)C)OC(=O)CCCCCCCCCCCCCCC [colfosceril-palmitate] | -7.11 | -7.33 | -5.95 | -6.54 | -9.82%
31 | CN(C)C(=O)Oc1ccc[n+](C)c1 [mestinon] | 4.06 | -0.26 | 0.13 | -2.1 | -1.86%
32 | CCC1(C)CC(=O)NC(=O)C1 [bemegride] | -1.73 | -2.18 | -2.05 | 1.29 | -2.8%
33 | COc1cc2c(cc1OC)CN(CCc1ccc(NC(=O)c3cc(OC)c(OC)cc3NC(=O)c3cnc4ccccc4c3)cc1)CC2 [tariquidar] | 1.54 | -1.28 | 2.75 | 1.99 | -0.52%
34 | Oc1ccc2c3c1O[C@H]1c4oc5ccccc5c4C[C@@]4(O)[C@@H](C2)N(CC2CC2)CC[C@]314 [naltriben] | 0.92 | -0.89 | 0.12 | -0.45 | -2.94%
35 | O=C(O)COc1ccc(OCCNC[C@H](O)COc2ccccc2)cc1 | -0.61 | -0.47 | -1.08 | 0.26 | 1.07%
36 | NC(=O)Cc1cccc(C(=O)c2ccccc2)c1N [nepafenac] | -0.09 | 1.07 | -0.56 | -1.36 | -2.65%
37 | CSc1ccc([C@H]2CN3CCC[C@H]3c3ccccc32)cc1 (racemic) | 3.1 | 1.05 | 2.84 | 3.32 | 1.44%
38 | CCN1C[C@H](C)n2c(c(O)c3c(=O)n(Cc4ccc(F)c(Cl)c4)nc(C(=O)NC)c32)C1=O | -0.8 | 0.13 | -1.06 | 0.69 | -2.34%
39 | c1ccc2c(CCNc3ccc(Nc4ccncc4)cc3)c[nH]c2c1 [serdemetan] | -2.3 | -1.01 | -2.55 | -0.64 | 22.1% (active)
